# Inconclusive results are not listed. Where a call stands in place of a potency, no number is given. Active and inactive are the calls of the source. Calls follow the shape of the dose curve; as a rule, active = well fitted curve in the direction sought with a large enough effect; inconclusive = small, poorly fitted or top-dose-only effect, or another doubt; inactive = no such curve, though single readings can be large; an effect the other way counts as inactive or inconclusive.
# How the values were obtained:
# [1] = target: Aldehyde dehydrogenase, mitochondrial (Homo sapiens) (UniProt P05091); assay: qHTS for Inhibitors of the Aldehyde Dehydrogenase Family (ALDH2) Primary screen (AID 2061308); also: nearly all actives have a fitted effect of over 55% in size
# [2] = target: Retinaldehyde dehydrogenase 3 (Homo sapiens) (UniProt P47895); assay: qHTS for Inhibitors of the Aldehyde Dehydrogenase Family (ALDH1A3) Primary screen (AID 2061315)
SMILES,Potency [1],Potency [2]
O=C(CNC(=O)c1ccccc1Cl)OC(C(=O)Nc1cc(C(F)(F)F)ccc1Cl)c1ccccc1 (stereo not drawn),inactive,inactive
COc1ccc(NC(=O)c2[nH]c(C)c(C(C)=O)c2C)cc1S(=O)(=O)Nc1cccc(C#N)c1,inactive,inactive
COc1nccc(-c2nc(Nc3ccc(F)c(F)c3)c3ccccc3n2)c1OC,inactive,inactive
COc1ccc(CSc2nc3ncc(Br)cc3[nH]2)cc1F,inactive,inactive
COc1cccc(NC(=S)N2CCN(c3ccc(C(F)(F)F)cc3[N+](=O)[O-])CC2)n1,inactive,inactive
Cc1ccc(CN(C)c2ncnc3ccc(-c4ccc(C(=O)O)o4)cc23)o1,inactive,inactive
CC(C)c1ccccc1-c1nc(NCc2ccc(-c3cccnc3)cc2)c2[nH]cnc2n1,inactive,inactive
Cc1cc(C)nc(NC(=S)N2CCN(c3ccc(C(F)(F)F)cc3[N+](=O)[O-])CC2)c1,inactive,inactive
Cc1ccc(NS(=O)(=O)c2cc3c(cc2Cl)CCC(=O)N3)cc1Cl,inactive,inactive
CCn1c2ccccc2c2cc(Nc3ccnc(NCCCN4CCOCC4)n3)ccc21,inactive,inactive
Cc1c(P(=S)(c2ccccc2)c2ccccc2)[n+]2ccccc2n1CCCCCc1ccccc1,inactive,inactive
C=C1C(=O)O[C@@H]2C[C@H](C)[C@@H]3CC(=O)[C@H](O)[C@@]3(C)C[C@H]12,inactive,inactive
O=C(NNc1nc2cc(F)ccc2n2cccc12)c1cnccn1,inactive,inactive
Clc1ccccc1-c1ccc2ncnc(NCc3cccs3)c2c1,inactive,inactive

# — PubChem BioAssay (NCATS)
